{"source": "PubChem BioAssay (EPA / NIEHS)", "note": "“And” between values parts separate entries of the source, which are not always exact repeats. Equal entries are not always repeated. Where a structure was tested more than once in an assay, its records may differ in their call. The source made the active and inactive calls. The calls were made as follows: active = hit-call score of the fitted dose curve at least 0.9, where 1 is the maximum; inactive = score below 0.9.", "data": [{"read-out": "CD40, CD40 (gene 958)", "experiment": "BSK_IMphg_CD40: BioMAP Diversity Plus: IMphg Assay for CD40 Biomarker Activity (AID 2284288)", "settings": "primary human endothelial cells with macrophages", "procedure": "BSK_IMphg is a cell-based, multiplexed-readout assay that uses venular endothelial cells and macrophages, a human vascular primary cell, with measurements taken at 24 hours after chemical dosing in a microplate: 96-well plate.BSK_IMphg_CD40 is an assay component measured in the BSK_IMphg assay. It measures CD40 antibody related to regulation of gene expression using ELISA technology.Data from the assay component BSK_IMphg_CD40 was analyzed at the endpoint, BSK_IMphg_CD40, in the positive analysis fitting direction relative to DMSO as the negative control and baseline of activity. Using a type of binding reporter, gain or loss-of-signal activity can be used to understand protein changes. To generalize the intended target to other relatable targets, this assay endpoint is annotated to the 'cytokine' intended target family, where the subfamily is 'inflammatory factor'.\nThe levels of cell surface (or secreted, indicated by the prefix \"s\") biomarker endpoints were measured by ELISA. Overt cytotoxicity to cells in confluent adherent cultures (all systems other than the BT system) was assessed by measuring total protein levels using sulforhodamine B (SRB) staining in parallel cultures at the time of biomarker measurements, indicated as SRB endpoints. For proliferation assays for adherent cell types, individual cell types are cultured at sub-confluence and relative cell numbers quantified by SRB staining at time points optimized for each system (48 h: 3C and CASM3C systems; 72 h: BT and HDF3CGF systems; 96 h: SAg system). SRB was performed by staining cells with 0.1% SRB after fixation with 10% TCA and reading wells at 560 nm.Viability and proliferation of PBMC (T cells) was quantified by Alamar Blue reduction for the SAg and BT systems. For PBMC viability (referred to as PBMC Cytotoxicity within the assay endpoint names), cells were plated (75,000/well in a 96-well plate) and then chemical samples added for 1 h before addition of activators, SEB and TSST-1 (20 ng/mL final concentration each). Cells were incubated for 90 h. Then, Alamar Blue (20 uL/well) (Invitrogen, Cat DAL1100) was added for 6 h, and the plates were read with a fluorescence microplate reader at 546/580 nm (excitation/emission). For PBMC proliferation, cells were plated and activated as above but incubated for only 16 h prior to addition of Alamar Blue. Plates were read after 6 h.", "values": [{"smiles": "O=C(O)C(F)(F)OC(F)(F)C(F)(F)OC(F)(F)C(F)(F)OC(F)(F)F", "outcome": "inactive"}, {"smiles": "NC(=O)C(F)(F)C(F)(F)C(F)(F)C(F)(F)C(N)=O", "outcome": "inactive"}, {"smiles": "O=S(=O)(O)CCC(F)(F)C(F)(F)C(F)(F)C(F)(F)C(F)(F)C(F)(F)C(F)(F)C(F)(F)F", "outcome": "inactive", "AC50": "20.9 µM (active)"}, {"smiles": "O=S(=O)(Cl)C(F)(F)C(F)(F)C(F)(F)C(F)(F)C(F)(F)C(F)(F)C(F)(F)C(F)(F)F", "outcome": "inactive"}, {"smiles": "O=C(Cl)C(F)(F)C(F)(F)C(F)(F)C(F)(F)C(F)(F)C(F)(F)F", "outcome": "inactive"}, {"smiles": "O=C(O)C(F)(F)C(F)(F)C(F)(F)C(=O)O", "outcome": "inactive", "AC50": "43.1 µM (active)"}, {"smiles": "OCC(F)(F)C(F)(F)C(F)(F)C(F)(F)C(F)(F)C(F)(F)CO", "outcome": "inactive"}, {"smiles": "FC(F)(F)C(F)(F)C(F)(F)CC1CO1", "note": "(stereo not given)", "outcome": "inactive"}, {"smiles": "CCOC(=O)CC(=O)C(F)(F)C(F)(F)F", "outcome": "inactive"}, {"smiles": "O=C(O)CCC(F)(F)C(F)(F)C(F)(F)C(F)(F)C(F)(F)C(F)(F)C(F)(F)F", "outcome": "inactive"}, {"smiles": "O=C(O)C(F)(F)C(F)(F)C(F)(F)OC(F)(C(F)(F)F)C(F)(F)F", "outcome": "inactive"}, {"smiles": "NC(=O)C(F)(F)C(F)(F)C(F)(F)C(F)(F)C(F)(F)C(F)(F)C(F)(F)F", "outcome": "inactive"}, {"smiles": "C[Si](Cl)(Cl)CCC(F)(F)C(F)(F)C(F)(F)C(F)(F)C(F)(F)C(F)(F)F", "outcome": "inactive"}, {"smiles": "NC(=O)C(F)(F)C(F)(F)C(F)(F)C(F)F", "outcome": "inactive"}, {"smiles": "O=C(O)CCC(F)(F)C(F)(F)C(F)(F)F", "AC50": "0.22 µM (active)", "outcome": "inactive"}, {"smiles": "C=CC(=O)OCC(F)(F)C(F)(F)C(F)(F)C(F)(F)C(F)(F)C(F)(F)C(F)(F)C(F)F", "outcome": "inactive"}, {"smiles": "OCC(F)(F)C(F)(F)C(F)(F)CO", "outcome": "inactive"}, {"smiles": "FC(F)(F)C(F)(F)C(F)(F)C(F)(F)C(F)(F)C(F)(F)CC[Si](Cl)(Cl)Cl", "outcome": "inactive"}, {"smiles": "CCN(CCO)S(=O)(=O)C(F)(F)C(F)(F)C(F)(F)C(F)(F)C(F)(F)C(F)(F)C(F)(F)C(F)(F)F", "outcome": "inactive", "AC50": "36.9 µM (active)"}, {"smiles": "OCCCCC(F)(F)C(F)(F)C(F)(F)C(F)(F)F", "outcome": "inactive"}, {"smiles": "OCC(F)(F)C(F)(F)C(F)(F)C(F)(F)C(F)(F)C(F)(F)C(F)(F)C(F)(F)CO", "AC50": "46.5 µM (active) and 41.2 µM (active)"}, {"smiles": "OC(O)C(F)(F)C(F)(F)F", "outcome": "inactive"}, {"smiles": "NCC(F)(F)C(F)(F)C(F)(F)C(F)(F)C(F)(F)C(F)(F)C(F)(F)C(F)(F)F", "outcome": "inactive"}, {"smiles": "C=CC(=O)OCC(F)(F)C(F)(F)C(F)(F)COC(=O)C=C", "AC50": "22.6 µM (active) and 23.9 µM (active)"}, {"smiles": "O=C(F)C1(F)C(F)(F)C(F)(F)C(F)(F)C(F)(F)C1(F)F", "outcome": "inactive"}, {"smiles": "O=C(O)C(F)(F)C(F)(F)C(F)(F)C(F)(F)C(F)(F)C(F)(F)C(F)F", "outcome": "inactive"}, {"smiles": "CO[Si](C)(CCC(F)(F)C(F)(F)C(F)(F)C(F)(F)C(F)(F)C(F)(F)F)OC", "outcome": "inactive"}, {"smiles": "OCC(O)CC(F)(F)C(F)(F)C(F)(F)C(F)(F)F", "note": "(stereo not given)", "outcome": "inactive"}, {"smiles": "O=S(=O)(OCC(F)(F)F)C(F)(F)C(F)(F)C(F)(F)C(F)(F)F", "outcome": "inactive"}, {"smiles": "CNS(=O)(=O)C(F)(F)C(F)(F)C(F)(F)C(F)(F)C(F)(F)C(F)(F)C(F)(F)C(F)(F)F", "outcome": "inactive"}, {"smiles": "FC(F)(F)C(F)(F)C(F)(F)C(F)(F)C(F)(F)C(F)(F)C(F)(F)CCI", "outcome": "inactive"}, {"smiles": "NC(=O)C(F)(F)C(F)(F)C(F)(F)F", "outcome": "inactive"}, {"smiles": "NCC(F)(F)C(F)(F)C(F)(F)C(F)(F)C(F)(F)C(F)(F)F", "outcome": "inactive"}, {"smiles": "NS(=O)(=O)C(F)(F)C(F)(F)C(F)(F)C(F)(F)C(F)(F)C(F)(F)F", "AC50": "39.5 µM (active) and 25.4 µM (active)"}, {"smiles": "COC(F)(C(F)F)C(F)(F)F", "note": "(stereo not given)", "outcome": "inactive"}, {"smiles": "OCC(O)CC(F)(F)C(F)(F)C(F)(F)C(F)(F)C(F)(F)C(F)(F)C(F)(F)C(F)(F)F", "note": "(stereo not given)", "outcome": "inactive"}]}]}
